Source: PubChem BioAssay (NCI)
Compounds without any hit were thinned out: in the full panel of roughly 83,000, 20% have a hit.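 Single-concentration screen, 48 h exposure, 96-well plates. Endpoint: percent growth. Below 10 = active.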 Values without a mark were called inactive. Activity calls are given as the source filed them.

system: HL-60(TB) leukemia; assay: NCI-60 one-dose screen, 48 h (100 = growth as untreated, 0 = no growth, -100 = all killed); conditions: 10 µM unless noted

| SMILES | growth |
| --- | --- |
| Cc1ccc(/C=C/C(=O)c2ccc(S(=O)(=O)NCCNc3nc(N(C)C)nc(N4CCOCC4)n3)cc2)cc1 | 30.7% |
| COc1cc2c(c(OC)c1OC)C(=O)CC(c1cccc(NC(=O)c3cccc(N)c3)c1)O2 (centres undefined) | 86.4% |
| COC[C@@H](CC(C)C)N=C1N/C(=C\c2ccc3ncsc3c2)C(=O)N1C | -1.54% (active) |
| C#CCOc1cc(N(CC)CC)ccc1C(C(=O)NC(C)(C)C)N(C(=O)C1CCc2cc(F)ccc2O1)c1cc(C)cc(C)c1 (centres undefined) | 7.34% (active) |
| O=C(CSc1nnc(-c2ccc(-c3nc4ccc(Cl)cc4[nH]3)cc2)o1)Nc1ccccc1 | 42.1% |
| Cc1occc1C(=O)NN1C(=O)/C(=C/C=C/c2ccc([N+](=O)[O-])o2)SC1=S | 0.964% (active) |
| OC1CCC(Cn2c(C(F)(F)F)cc3c(Cl)ncnc32)CC1 (centres undefined) | -37.5% (active) |
| COc1ccc(N(C)c2cc(C#N)nc3ccccc23)cc1/C=C/C(=O)NO | -28.7% (active) |
| Cc1ccc2nc(COc3ccc(C(=O)NNC(=S)NCCc4ccccc4)cc3)[nH]c2c1 | 99.7% |
| O=C(CNc1nc(-c2ccccc2)cs1)Nc1cccc([N+](=O)[O-])c1 | -8.94% (active) |
| c1n[nH]cc1-c1nc2ccc3cn[nH]c3c2c2c1CCCC2 | 94.4% |
| CCOc1ccccc1[C@H]1C(C(=O)c2ccc(Cl)cc2)C2(N[C@@H]1c1ccccc1)C(=O)Nc1ccccc12 (some centres undefined) | -35.5% (active) |
| COc1ccc(Cc2nn(CC(=O)N/N=C/c3ccc(Br)cc3)c(=O)c3c(C)noc23)cc1 | 91.2% |
| Oc1cncc(-c2ccc3ncnc(N4CCc5cc(F)c(Cl)cc54)c3c2)c1 | 84.7% |
| COc1cc2c3c(n(CCCn4ccnc4)c(=O)c2cc1OC)-c1nc2c(cc1C3=O)OCO2 | 75.8% |
| Cc1cc(C)cc(NC(=O)Cn2cc(COn3nnc4ccccc43)nn2)c1 | 92.6% |
| CN1C(=O)N(C)C2SC(N/N=C/C=C/c3ccccc3)=NC21 (centres undefined) | 30.4% |
| COc1cc2oc(-c3cccc(C(=O)Nc4ccc(Cl)cc4)c3)cc(=O)c2c(OCCNC(=O)[C@H](CCC(=O)OC(C)(C)C)NC(=O)OC(C)(C)C)c1OC | 101% |
| O=C(Cc1ccc2c(c1)CN(C1CCC(=O)NC1=O)C2=O)NCc1cccc2ccccc12 (centres undefined) | -24.9% (active) |
| O=C1CCC(N2Cc3c(NCc4ccc(-c5ccccc5)cc4)cccc3C2=O)C(=O)N1 (centres undefined) | 10.7% |
| CC12CC[C@@H]3[C@]4(C)COC(c5cn[nH]c5-c5cccc(Br)c5)O[C@@H]4CC[C@@]3(C)[C@@H]1CC(C1=CCOC1=O)O2 (some centres undefined) | 13% |
| Cc1cc(C)cc(Oc2cccc(-c3c(C)nnn3C3CCN(CCN(C)C)CC3)n2)c1 | -37% (active) |
| CN1CCc2c(sc3ncnc(N/N=C/c4ccc(Cl)cc4Cl)c23)C1 | -49.9% (active) |
| COc1cc2c(c(OC)c1OC)C(=O)CC(c1cccc(NC(=O)c3cc(NC(=O)[C@H](CO)NC(=O)OC(C)(C)C)ccc3Cl)c1)O2 (some centres undefined) | 36.6% |
| CCOc1ccccc1NC(=O)N/C(N)=N/c1nc2ccccc2s1 | -23.4% (active) |
| COc1ccc([C@H]2C(C(=O)c3ccc(Cl)cc3)C3(N[C@@H]2c2ccccc2)C(=O)Nc2ccc(Br)cc23)cc1 (some centres undefined) | 15.3% |
| COc1cc(CNC(=O)C[C@H](C)CCC=C(C)C)ccc1OCc1cn(-c2ccc(Cl)c(Cl)c2)nn1 | 84% |
| Cc1cccc(NCC(=O)N2CCN(c3ncnc4c3cnn4-c3ccccc3)CC2)c1 | 60.2% |
| Cc1ccccc1NC(=O)c1cccc(NC(=O)CCl)c1 | 19% |
